From PubChem
A selection: hits, their analogues and other compounds. The true share with any hit is near 6.5%.
Lassa entry inh: Lassa virus entry inhibition; Lassa virus pseudotype entry inhibition, cell reporter; Potency, µM (doses to about 37.9 µM), without a hit: at the highest dose activity change, negative = inhibition, actives largely listed as inhibitors; 1.2% of 300,000 active; AID 540256; calls by dose curve; tested in HEK293 cells; also: potency is read from the fitted curve at half-maximal effect; nearly all actives have a fitted effect of over 50% in size
FMDV antiviral: blocks foot and mouth disease virus; Potency, µM (series often up to 57.9 µM), inactives show top-dose activity change, negative = inhibition, actives largely listed as inhibitors; FMDV antiviral cell-based qHTS; 1.2% of 410,000 active; calls by dose curve; tested in HEK293T cells; also: read-out not given here; potency is read from the fitted curve at half-maximal effect; nearly all actives have a fitted effect of over 45% in size
MARV entry inh: inhibitors of Marburg virus binding or cell entry; Marburg virus pseudotyped entry inhibition, cell reporter; Potency, µM (doses to about 37.8 µM), without a hit: top-dose activity change, negative = inhibition, actives largely listed as inhibitors; 1.8% of 300,000 active; AID 540276; calls by dose curve; tested in HEK293 cells; also: potency is read from the fitted curve at half-maximal effect
VACV mCherry inh: vaccinia inhibition (mCherry reporter). Vaccinia virus mCherry reporter infection, fluorescence. Potency, µM (highest dose often 36.5 µM), inactives show at the top dose activity change, negative = inhibition, usual class: inhibitors. 0.63% of 310,000 active. AID 720579; calls by dose curve; tested in A549 cells; also: potency is read from the fitted curve at half-maximal effect; nearly all actives have a fitted effect of over 35% in size
VACV Venus inh: inhibitors of vaccinia virus (Venus reporter); Vaccinia virus Venus reporter expression, fluorescence; Potency, µM (series often up to 36.5 µM), for the others: top-dose activity change, negative = inhibition, usual class: inhibitors; 0.46% of 330,000 active; AID 720580; calls by dose curve; tested in A549 cells; also: potency is read from the fitted curve at half-maximal effect; nearly all actives have a fitted effect of over 30% in size
HCMV inh: inhibitors of human cytomegalovirus. AID 1259415. activity change, negative = inhibition, % at 57.5 µM. HFF cells, HCMV-luciferase reporter, 72 h; stronger effect = lower value. 4.5% of 410,000 active; in the data active = activity change below about -60%; inconclusive = no clear call, values can overlap the other calls; inactive = above about -39%
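Two compound doses tested in HFFs infected with HCMV-luciferase, MOI 1 PFU/cell, 72 h at 37C. Lysate luminescence read with OneGlo; data normalized against buffer-only and 10uM Salinomycin inhibitor controls.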
An asterisk follows results filed as active; i = inactive; ? = inconclusive; nt = not tested or not shown; [ ] = another dose, or the depositor's remark. % is scaled to controls: 0 for no effect and ±100 for the full control effect.

SMILES	Lassa entry inh	FMDV antiviral	MARV entry inh	VACV mCherry inh	VACV Venus inh	HCMV inh
C=CCn1c(SCC(=O)c2c(C)[nH]c3ccccc23)nnc1-c1ccncc1	17.7%	-3.2%	29.5%[46.1 µM]	-0.7%	3.1%	?
c1ccc(-c2cnc(-c3cccnc3)o2)cc1	1.3%	33.0%	?	-5.0%	-16.9%	158.6
C[C@H](NC(=O)c1nc[nH]c1C(=O)NCCCCCNC(=O)OC(C)(C)C)c1ccccc1	nt	39.8µM*	nt	?	?	-36.1
CCN(CC(=O)Nc1ccc(OC)c(OC)c1)S(=O)(=O)c1ccc(C)cc1	-1.6%	12.6µM*	0.2%	nt	-11.7%	-33.4
COc1cc(/C=N/NC(=O)c2ccoc2C)ccc1O	16.7%	60.5%	?	-17.3%	0.0%	39.9
CC(C)CN(CC(C)C)CC(O)COc1ccccc1Br (stereo not given)	?	?	?	-25.7%	-24.0%	-75.5*
N#CC(C#N)=C1NC2(CCCCC2)Cc2ccccc21	nt	-20.7%	nt	nt	nt	-8.2
N#CCCn1c(=O)cnc2cnc(N3CCOCC3)nc21	nt	-11.7%	nt	nt	nt	nt
COc1cccc(CNc2ccc3[nH]c(=O)[nH]c3c2)c1OCc1ccc(F)cc1	-9.5%[46.1 µM]	?	?	?	-18.3%	84.5
CCN(CC)CCCNC1=C(Cl)C(=O)c2ccccc2C1=O	?	28.2µM*	?	?	?	-93.9*
O=C(C1CCN(S(=O)(=O)c2cccnc2)CC1)N1CCN(c2ccccc2Cl)CC1	1.8%	?	-2.9%	nt	-18.1%	-2.1
COc1ccc(C(CNC(=O)COc2ccc(Cl)c(C)c2)N2CCCCC2)cc1 (stereo not given)	nt	?	nt	nt	nt	-33.3
CCN1CCN(Cc2c(O)ccc3c2O/C(=C\C=C\c2ccccc2)C3=O)CC1	?	-11.9%	?	87.0%	55.6%	?
COc1cc(NC(=S)N2CCN(S(=O)(=O)c3ccc(F)cc3)CC2)cc(OC)c1	?	5.2%	20.7%	-13.3%	-5.9%	-24.0
Cc1ccc2cc(C#N)c(NCCNC(=O)C3CC3)nc2c1C	-2.3%	?	?	nt	nt	-87.5*
COc1cc(/C=C/C(=O)c2ccc(NS(=O)(=O)c3ccc(C)cc3)cc2)ccc1OC(F)F	?	?	?	?	?	-70.7*
Cc1ccsc1C(=O)N1CCC1(C)C(=O)NS(=O)(=O)c1ccc(C#N)cc1 (stereo not given)	nt	2.6%	nt	36.2%	-3.9%	-3.3
Cc1cc(C2(c3ccc(O)c(C)c3)C(=O)Nc3ccccc32)ccc1O	?	?	?	nt	?	-79.6*
Cc1cccc(NC(=O)C2CCN(c3nnc(-n4c(C)ccc4C)s3)CC2)c1C	-4.8%[46.1 µM]	?	-3.6%[46.1 µM]	-11.8%	-10.2%	1.3
Cc1cc(C)c2nc(NCCCNC(=S)NCCCN(C)C)c(C#N)cc2c1	nt	?	nt	nt	nt	-6.5
COc1ccc(Cl)cc1NC(=O)Nc1ccc(C(=O)N2CCOCC2)cc1	?	-1.4%	15.5%	-7.2%	-20.4%	16.2
O=P(c1ccccc1)(c1ccccc1)c1nc(-c2ccc(Cl)cc2)oc1N1CCOCC1	-29.0%	-24.1%	?	nt	nt	-88.4*
COc1ccc(CN2CC(C(=O)NCc3cccc(OC)c3)CC2=O)cc1 (stereo not given)	2.1%	-11.2%	-10.6%	-14.1%[1.46 µM]	-18.4%	-105.4*
Cc1cnc(NC(=O)c2cc3ccccc3o2)s1	-29.8%[46.1 µM]	-10.3%	12.6µM*	i	-9.9%	70.9
COc1nc(N(C)C)nc(N(OC)S(=O)(=O)c2ccccc2Cl)n1	?	-17.7%	-25.2%	-10.9%	-23.2%	10.9
SMILES	Lassa entry inh	FMDV antiviral	MARV entry inh	VACV mCherry inh	VACV Venus inh	HCMV inh
O=C(c1ccccc1)c1c2c(cc3sc4ccccc4[n+]13)-c1cccc3cccc-2c13	14.6µM*	39.8µM*	?	170.6%	256.1%	-103.0*
CCc1ccc(NC(=O)CSc2nc3c(c(=O)[nH]2)CN(Cc2ccc4c(c2)OCO4)CC3)cc1	2.0%[46.1 µM]	-4.0%	5.7%[46.1 µM]	-10.8%	2.7%	-3.8
Cc1cc(C)c(S(=O)(=O)Nc2ccc3c(c2)CCC3)c(C)c1	?	80.2%	7.31µM*	i	-16.3%	-84.9*
O=C(NCC1CCCO1)c1ccc(COc2ccccc2Br)cc1 (stereo not given)	?	1.9%	?	-9.0%	-15.9%	?
Cc1ccccc1-n1c(SCC(=O)N/N=C/c2c(C)nn(-c3ccccc3)c2C)nc2ccccc2c1=O	?	-22.7%	7.31µM*	-27.0%	?	0.0
CCN(C(=O)c1ccc2c(=O)n3c(nc2c1)CCCCC3)c1cc(C)ccc1C	-3.6%[46.1 µM]	-10.6%	10.2%[46.1 µM]	-12.2%	-9.9%	-6.0
COc1ccccc1C(=O)Nc1ccc(C(=O)OCc2cc(=O)n3nc(C4CC4)sc3n2)cc1	8.3%[46.1 µM]	-20.7%	nt	-15.6%	-16.2%	-18.7
S=C(NCc1ccccc1)NC1CCCc2ccccc21 (stereo not given)	12.0%	5.5%	?	0.1%	-11.6%	-33.3
Cc1ccc(OCCCCN2CCCCC2)c(C)c1	nt	-8.3%	nt	nt	nt	9.5
CCc1ccc(C2c3c(-c4cc(C)ccc4O)n[nH]c3C(=O)N2Cc2cccnc2)cc1 (stereo not given)	?	?	12.6µM*	-10.2%	-10.4%	-11.4
O=C(NCc1cccs1)c1ccc2ccccc2n1	6.51µM*	28.6%	4.8%	-21.0%	-8.1%	-10.4
CS(=O)(=O)c1ccccc1C(=O)N1CCN(Cc2ccccc2)CC1	-24.0%[46.1 µM]	-2.0%	9.3%[46.1 µM]	-13.4%	-13.6%	-25.5
CN1CCN(c2ccc([N+](=O)[O-])c3no[n+]([O-])c23)CC1	0.316µM*	5.01µM*	0.562µM*	?	?	-97.9*
CSc1ccc(CN2CCOc3ccc(CN4CCCCC4CO)cc3C2)cc1 (stereo not given)	nt	-11.6%	nt	-8.2%	-6.2%	nt
COc1ccc(C(=O)/C=C/c2ccc(OC)c(CN3CCOCC3)c2)cc1	?	14.1µM*	?	10µM*	?	-77.3*
O=C(NCC1COc2ccccc2O1)c1ccc(Cl)c(S(=O)(=O)N2CCCC2)c1 (stereo not given)	nt	-21.6%	nt	nt	nt	-68.7*
COC(=O)c1c(-c2ccccc2)noc1C	6.8%	2.6%	1.1%[46.1 µM]	6.6%	-1.9%	-76.2*
OCCN1CCN(Cc2ccc3c(c2)CN(Cc2cccc4ncccc24)CCO3)CC1	nt	-15.2%	nt	-8.1%	3.2%	nt
COc1ccc2cc(CNC3CCS(=O)(=O)C3)c(-c3ccc(OC)c(OC)c3)nc2c1 (stereo not given)	nt	-15.3%	nt	-8.1%	4.7%	nt
Clc1ccc2c(N/N=C/c3ccccc3Br)ccnc2c1	-1.4%	0.0%	?	-21.0%	-12.9%	-64.1*
COC(=O)C1=C(C)NC(C)=C(C(=O)OCCN(C)Cc2ccccc2)[C@@H]1c1cccc([N+](=O)[O-])c1	nt	nt	8.2µM*	nt	nt	nt
CCOc1ccc(NC(=O)c2ccc(NC(=O)N3CCSc4ncccc43)cc2)cc1	2.8%[46.1 µM]	31.6µM*	nt	-22.9%	-18.4%	?
